Source: PubChem BioAssay (NCATS)
Unmarked numbers belong to inactive results. The source made the active and inactive calls. Calls follow the shape of the dose curve; as a rule, active = well fitted curve in the direction sought with a large enough effect; inactive = no such curve, though single readings can be large or run the other way.

assay: qHTS for small molecule inhibitors of Yes1 kinase: Counter Assay (AID 686950); conditions: series mostly up to 76.9 µM; activity change, negative = inhibition: at the top concentration;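 also: no kinase present so only ADP-Glo detection of a fixed ADP amount is tested; luminescence from ADP-Glo reporting ADP in a fixed ATP and ADP mixture; 0% = DMSO wells with ATP plus ADP and -100% = ATP-only wells without ADP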
How it was run: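 ADP-Glo luminescence read after a 60 min room-temperature incubation of compound with an ATP/ADP mix (0.08 mM/0.02 mM) and no kinase, following a 20 min compound preincubation. Signal scaled between ATP+ADP (max) and 0.1 mM ATP-only (min) wells; Tris pH 7.5, Mg2+, DTT.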

Question: With `CCn1c(-c2nonc2N)nc2c(C#CC(C)(C)O)nc(OCC(N)c3ccccc3)cc21` (configuration not stated) as the compound, how does the outcome read?
Answer: inactive

Question: For `NS(=O)(=O)c1ccc(N=Nc2c(O)[nH]c3ccc(C(=O)NCCc4cnc[nH]4)cc23)cc1`, which “activity change, negative = inhibition” value is on record?
Answer: 7.42%

Question: Which “activity change, negative = inhibition” value does the source give for `CN(C)CCCNc1nccc(-c2c(-c3ccc(F)cc3)nn3cc(C(F)(F)F)ccc23)n1` here?
Answer: -1.16%

Question: For `N#Cc1cccc(Nc2nccc(-c3cnn4ncccc34)n2)c1`, which “activity change, negative = inhibition” value is on record?
Answer: 6.09%

Question: With `CCCN1CCC=C(c2ccc(Nc3nc(Nc4ccccc4C(N)=O)c4cc[nH]c4n3)c(C)c2)C1` as the compound, how does the “activity change, negative = inhibition” value read?
Answer: 323%

Question: For `COc1cc(N2CCN(C(C)C)CC2)ccc1Nc1nc(Nc2ccc(F)cc2C(N)=O)c2cc[nH]c2n1`, which “activity change, negative = inhibition” value is on record?
Answer: 258%

Question: With `Cc1ccc(C(=O)NC2CCC2)cc1-c1ccc(C(=O)NCC2CC2)cc1` as the compound, how does the “activity change, negative = inhibition” value read?
Answer: 0.632%
